# Screening results deposited in PubChem by several laboratories.
# Only some compounds are listed: those with a hit (about 3.6% of all), similar ones and a draw of the others.
# WT yeast gro inh: growth inhibition of WT strain, primary screen, mitochondrial fusion inhibitor project, WT and mutant strains, chemical genetic; mitochondrial fusion phenotypic screen; inhibition, % at 10 µM; 190,000 tested, 2.1% active; in the data active means inhibition above about 58%; tested in S. cerevisiae
# HCT116 PTEN-null: growth suppression of PTEN-null HCT116, primary screen, cell-based, CellTiter-Glo; HCT116 PTEN-null viability, 60 h; hits give low values; viability, % at 10 µM; 140,000 tested, 1.2% active;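 active means viability at or below a set limit, 4 SD under the median of all tested compounds, cut at about 3.7% in these data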;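 further: PTEN knockout HCT116 line with beta catenin targeted HCT116 as companion control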
# HCT116 bCat-KO: primary screen for growth suppressors in beta-catenin knockout HCT116 cells (colon tumor, human); 140,000 tested, 1.5% active; HCT116 beta-catenin knockout viability, CellTiter-Glo, 60 h; hits give low values; AID 818, 2007; viability, % at 10 µM;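 active means viability at or under a set limit, the compound median less 4 SD, cut at about 6% in these data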;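 further: 0% = Hyamine 1622 control at 20 µM and 100% = untreated cell control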
# DAT uptake mod: changed hDAT dopamine uptake under cocaine IC80, either direction, primary screen, cocaine antagonist project, cell-based, LLC-PK1 hDAT, [14C]-dopamine uptake, MLSMR. Sodium-dependent dopamine transporter (Homo sapiens), Q01959. LLC-PK1 hDAT cells, [14C]-dopamine uptake with cocaine IC80; actives deviate in either direction. B-score at 10 µM. 110,000 tested, 1.3% active. AID 449768, 2010;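 active means Z score or B-score, a plate-position-corrected score, falls beyond the plate's 99.7% confidence bounds, in either direction; inactive means both scores lie inside the 99.7% bounds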;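 further: scored against the spread of the other compound wells on the same plate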
# Target sequence (Q01959 whole entry, looked up): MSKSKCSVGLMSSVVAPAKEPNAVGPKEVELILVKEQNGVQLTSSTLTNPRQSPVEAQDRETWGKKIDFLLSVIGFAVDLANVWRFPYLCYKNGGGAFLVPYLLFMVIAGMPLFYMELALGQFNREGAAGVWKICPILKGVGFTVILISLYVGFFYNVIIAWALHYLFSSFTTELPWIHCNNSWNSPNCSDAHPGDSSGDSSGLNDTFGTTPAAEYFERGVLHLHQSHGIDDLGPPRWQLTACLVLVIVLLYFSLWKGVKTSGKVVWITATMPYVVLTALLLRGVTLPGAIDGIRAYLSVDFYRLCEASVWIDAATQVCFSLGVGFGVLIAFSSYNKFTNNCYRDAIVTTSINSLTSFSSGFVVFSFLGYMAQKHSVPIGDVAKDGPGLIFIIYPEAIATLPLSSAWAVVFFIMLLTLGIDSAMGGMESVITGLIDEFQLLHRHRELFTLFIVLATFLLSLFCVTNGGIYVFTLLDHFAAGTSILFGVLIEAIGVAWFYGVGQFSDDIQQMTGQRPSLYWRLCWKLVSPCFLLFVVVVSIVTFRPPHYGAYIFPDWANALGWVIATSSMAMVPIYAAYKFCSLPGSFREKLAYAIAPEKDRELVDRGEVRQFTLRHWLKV
# * hit, by the source's call; . = no result shown.
SMILES,WT yeast gro inh,HCT116 PTEN-null,HCT116 bCat-KO,DAT uptake mod
C=C(C)C1CC=C(C)/C(=N/NC(=O)COc2ccccc2Cl)C1 (centres undefined),58.3*,66.4,71.0,.
O=C(Nc1nccs1)c1cc2c(s1)CCCCC2,55.1,51.4,48.9,4.31*
CC1CCC(C(C)C)C(OC(=O)Cn2c(-c3ccccc3)[n+](C)c3ccccc32)C1 (centres undefined),40.0,1.9*,1.4*,.
Cc1ccc(C)c(C(=O)OCC(=O)Nc2ccc(N3CCOCC3)cc2)c1,-6.3,.,.,.
O=C(c1ccc(CSCc2ccccc2F)o1)N1CCN(c2ccc(N3CCOCC3)nn2)CC1,-4.2,72.3,73.2,3.38*
O=S(=O)(Nc1cccc2cccnc12)c1ccc(S(=O)(=O)N2CCCC2)cc1,3.0,3.8*,8.7,2.31
COc1cccc(-c2ccc(=O)n(CC(=O)Nc3ccc(C(=O)N4CCCC4)cc3)n2)c1,-0.7,92.2,84.9,2.9*
COc1ccc(-c2nnc(SCC(=O)Nc3sc4c(c3C#N)CCCC4)n2-c2ccccc2)cc1,-23.4,1.7*,3.9*,0.457
Cc1ccc(S(=O)(=O)NNC(=O)C2Cc3c(ccc4ccccc34)O2)cc1 (centres undefined),9.5,96.7,81.5,-8.52*
O=C(CN(c1cccc(C(F)(F)F)c1)S(=O)(=O)c1ccc(Cl)c([N+](=O)[O-])c1)NCc1ccc(F)cc1,-4.5,43.9,49.0,.
CS(=O)(=O)N1CCc2cc(C(=O)N3CCOCC3)ccc21,81.8*,96.4,92.6,0.0696
Cc1ccc(C(=O)C(OC(=O)c2c(C)cc(=O)oc2C)c2ccccc2)cc1 (centres undefined),18.5,.,.,.
CCOc1ccc(CCNC(=O)CCn2cccc2)cc1OCC,1.5,76.5,71.6,-4.3*
N#Cc1c(N)c(C#N)c(-c2ccc3c(c2)OCO3)c2c1CCCC2,-0.3,83.3,105.6,-0.000358
Nc1ccccc1N=Cc1ccc(-c2cccc(Cl)c2)o1,50.8,.,.,.
O=Cc1ccccc1OS(=O)(=O)c1ccccc1,-7.2,98.1,99.6,.
Cc1ccc(Nc2nc(N/N=C/c3c[nH]c4ccccc34)nc(N3CCOCC3)n2)cc1,38.5,2.8*,5.1*,.
Cc1ccc(NC(=O)c2cc(Cl)nc3ccccc23)cc1,-12.5,61.6,74.5,-2.46*
Nc1ccc(NC(=O)c2ccco2)c(Cl)c1,-11.9,.,.,.
O=C(CSc1nnc(-c2ccncc2)n1CC1CCCO1)Nc1ccccc1Cl (centres undefined),-16.6,.,.,.
COc1ccccc1NC(=S)NCCc1ccccc1,0.9,93.4,93.1,0.00799
O=C(Nc1ccc(Cl)cc1)Nc1ccc(N2CCCC2)c(S(=O)(=O)Nc2ccccc2Cl)c1,51.2,1.8*,1.9*,.
COC(=O)Cn1cnc2c(nnn2-c2cccc(Cl)c2)c1=O,15.6,.,.,.
O=C(NCc1cccnc1)NC1(C(F)(F)F)Oc2ccc(Cl)cc2O1 (centres undefined),7.7,21.1,23.0,-7.42*
COC(=O)CCC(=O)NNC(=O)c1ccc(Cl)cc1Cl,-4.5,100.9,110.5,-4.67*
SMILES,WT yeast gro inh,HCT116 PTEN-null,HCT116 bCat-KO,DAT uptake mod
C=CCNC(=S)N(CC=C)C1CCS(=O)(=O)C1 (centres undefined),-13.6,103.5,99.7,.
CCC1(C)Cc2ccccc2-c2nc(NCCO)[nH]c(=O)c21 (centres undefined),-3.4,88.6,94.3,-2.9*
O=C(O)c1cc2ccc3ccccc3c2oc1=O,-10.6,97.0,94.1,-0.437
CCOC(=O)C1CCCN(C(=O)CS(=O)(=O)Cc2ccccc2)C1 (centres undefined),60.1*,85.9,85.4,.
CCCCN(CC)Cc1ccc(CNC(=O)Nc2ccc(F)cc2)o1,.,30.5,18.1,-5.48*
NC(=S)N/N=C1/CCSc2ccc3ccccc3c21,76.0*,.,.,.
CCOCCCNC(=O)c1ccc(-n2c(=S)[nH]c3ccccc3c2=O)cc1,3.5,.,.,.
COc1ccc(-n2c(SCC(=O)Nc3sc4c(c3C#N)CCCC4)nnc2-c2ccccc2OC)cc1,-4.7,81.3,78.8,3.04
Cc1cc2nc(CCN(C(=S)NCC3CCCO3)C3CCCC3)[nH]c2cc1C (centres undefined),14.9,.,.,.
O=c1c2c(-c3ccccc3)csc2nc2c3ccccc3c(NCCN3CCOCC3)nn12,17.3,.,.,.
CCN1CCN(c2cc(N3CCc4ccccc4C3)c(F)cc2[N+](=O)[O-])CC1,81.5*,0.5*,1.0*,.
COC(=O)c1c(NC(=O)c2c(C)noc2C)sc2c1CCCCCC2,-3.6,87.7,102.6,-0.808
C#Cc1ccc([C@H]2C=C(C(=O)N3CCN(Cc4ccccc4)CC3)O[C@@H](OCC)[C@@H]2CCCO)cc1,-5.8,.,.,2.69*
COc1ccccc1-n1c(=O)oc2ccc(Cl)cc2c1=O,76.4*,1.9*,1.2*,-0.749
CCOc1ccc(/C=C/[N+](=O)[O-])c2ccccc12,-9.3,1.8*,2.0*,-2.83
O=C(OC(C(=O)Nc1cccc(C(F)(F)F)c1)c1ccccc1)C1CCCCC1 (centres undefined),62.4*,8.2,21.1,.
COc1ccc(N=Cc2nc(-c3ccco3)oc2O)cc1,-29.1,86.2,91.0,-0.0218
Cc1ccccc1Nc1nc(NCc2ccco2)c2ccccc2n1,79.2*,.,.,.
CCOC(=O)N=Nc1c(O)n(CC(=O)OC)c2ccccc12,14.3,.,.,.
CCN(CC)S(=O)(=O)c1ccc(-n2c(=O)c(C(C)C)c(C)n2C)cc1,-16.4,.,.,.
CCn1c(SCC(=O)Nc2nc3c(s2)CCCC3)nnc1-c1ccccc1,1.2,78.9,62.7,3.68*
COc1ccc(C(=O)Nc2cc(OC)cc(OC)c2)cc1,15.1,96.7,83.0,1.72*
CCC(C)(C)c1ccc2c(c1)C(=O)c1ccccc1C2=O,75.7*,84.2,86.5,.
CC1CCCC(NC(=O)COC(=O)[C@@H](NC(=O)c2ccco2)C(C)C)C1C (some centres undefined),-11.1,.,.,.
COc1ccc(CNc2ccc(-c3ccc(OC)cc3)nn2)cc1,-4.3,86.8,91.3,1.51
SMILES,WT yeast gro inh,HCT116 PTEN-null,HCT116 bCat-KO,DAT uptake mod
Cc1nn(-c2ccccc2)c(Cl)c1/C=N/Nc1nc2ccccc2n1C,31.0,82.8,78.0,.
CCOC(=O)c1cc(NC(=O)CSc2nnc(CN3CCOCC3)n2C)ccc1Cl,-13.3,100.3,99.0,-8.89*
CC1SC(=NC(=O)C(C)N2C(=O)c3ccccc3C2=O)NC1=O (centres undefined),3.0,98.1,85.0,-1.82
CCC(C)/C(C)=N/NC(=O)c1ccc(COc2ccc(Cl)c(C)c2)cc1 (centres undefined),72.3*,70.6,73.5,.
CCN1CC(=O)Nc2cc(S(=O)(=O)N3CCOCC3)ccc21,6.3,.,.,.
CC(C)c1ccccc1NC(=S)NC1CCCCC1,71.5*,.,.,.
C=C(C)C1CC=C(C)/C(=N/NC(=O)COc2ccc(C)cc2)C1 (centres undefined),-10.0,101.9,90.3,0.191
O=C(c1ccc(S(=O)(=O)NCc2ccco2)cc1)N1CCN(Cc2ccc3c(c2)OCO3)CC1,-7.0,.,.,.
O=C1c2ccccc2C(=O)C12OC2c1ccc(Cl)cc1Cl (centres undefined),17.1,1.7*,2.6*,.
